Screening results as filed in PubChem.
ATXN viability = cell viability loss in ATXN counter-screen; S2 cells (HEK-293 line with an ATXN2-luciferase reporter) viability, CellTiter-Fluor protease fluorescence, 24 h; Potency, µM (series often up to 56.7 µM), usual class: cytotoxic; 0.49% of 400,000 active; further: potency means the concentration at half of the fitted maximal effect; nearly all actives have a fitted effect of over 40% in size
ATXN2 expr inh = reduces ATXN2 reporter expression in HEK-293 cells. 0.72% of 360,000 active. Potency, µM (series often up to 57 µM), without a hit: top-dose activity change, negative = inhibition, hits mostly inhibitors. AID 1745845. HEK-293 ATXN2-luciferase reporter, luminescence, 24 h; further: potency means the concentration at half of the fitted maximal effect; on the % scale 0 is the no-effect control and ±100 the full control effect; nearly all actives have a fitted effect of over 55% in size
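qHTS (up to 57 uM final) was run with 24 h compound exposure of reporter cells at 37 °C. Each well was multiplexed: SteadyGlo luminescence measured ATXN2-luciferase expression after a fluorogenic Gly-Phe-AFC viability readout (25 uM final).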
HepG2 viability = HepG2 cytotoxicity, counter-screen for TGF-b inhibitors; 0.76% of 410,000 active; Potency, µM (doses to about 46.1 µM), for the others: at the highest dose activity change, negative = cytotoxicity, most hits filed as cytotoxic; HepG2 CAGA-GFP viability, ATP luminescence, 18 h; further: potency means the concentration at half of the fitted maximal effect
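HepG2 CAGA-GFP cells (1000/well, DMEM with 1% FBS) received compound, then TGF-beta at 500 pg/mL final, and were incubated 18 hours at 37 degrees C. Viability was read by CellTiter-Glo luminescence. Media-only wells were set as complete cell-killing and DMSO as no toxicity.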
DRD3 agonist = D3 dopamine receptor (human) agonism. P35462. D3R DiscoveRx beta-arrestin cells, luminescence, 90 min. max activation, %. 0.58% of 410,000 active. AID 652048; in the data active means max activation above about 30%; further: 0% is about no effect
Target sequence (P35462 whole entry, looked up): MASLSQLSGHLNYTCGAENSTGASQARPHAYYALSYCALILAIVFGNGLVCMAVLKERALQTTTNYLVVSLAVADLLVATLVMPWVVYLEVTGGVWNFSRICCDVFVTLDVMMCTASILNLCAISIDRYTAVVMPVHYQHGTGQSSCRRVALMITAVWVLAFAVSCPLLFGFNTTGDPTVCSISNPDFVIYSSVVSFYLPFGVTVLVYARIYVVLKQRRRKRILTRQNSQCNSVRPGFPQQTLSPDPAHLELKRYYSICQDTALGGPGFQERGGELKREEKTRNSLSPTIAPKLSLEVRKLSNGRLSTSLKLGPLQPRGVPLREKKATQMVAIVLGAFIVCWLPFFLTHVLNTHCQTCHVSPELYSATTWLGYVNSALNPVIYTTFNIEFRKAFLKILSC
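Cells at 1500/well, incubated overnight, then treated with pinned compounds (dopamine as control) for 90 min at 37 degrees C. DiscoveRx reagent added for 30 - 60 minutes at room temperature; luminescence read.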
DRD3 antagonist = D3 dopamine receptor (human) antagonism; P35462; D3R cells, DiscoveRx beta-arrestin luminescence, antagonist mode; active compounds read low; max response, negative = inhibition, %; 2.5% of 360,000 active; AID 652054; in the data active means max response below about -50%; inconclusive means no clear call, values can overlap the other calls; further: on the % scale 0 is the no-effect control and ±100 the full control effect
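Cells plated overnight at 1500 cells/well, then exposed to library compounds with dopamine controls for 90 minutes at 37 degrees C. DiscoveRx reagent added for 30–60 minutes at room temperature; luminescence read, quantitative HTS format.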
TGFb inhibitor = inhibitors of TGF-b signaling; HepG2 CAGA-GFP TGF-b/SMAD3 reporter, GFP fluorescence, 18 h; TGF-beta stimulated, 500 pg/mL final; Potency, µM (series often up to 46.1 µM), for inactives: at the top dose activity, negative = inhibition, hits mostly inhibitors; 1.2% of 410,000 active; AID 588855; further: potency means the concentration at half of the fitted maximal effect; on the % scale 0 is the no-effect control and ±100 the full control effect; nearly all actives have a fitted effect of over 65% in size
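Inhibition was scored as loss of TGF-beta-induced (500 pg/mL final, 18 hours, 37 degrees C) GFP in HEPG2 cells carrying a CAGA-GFP reporter, in DMEM with 1% FBS. Well GFP was summed per cell; Activity was normalised to unstimulated and stimulated DMSO wells, then concentration-response fitting.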
* marks the source's active call; other numbers are inactive results; i = inactive; ? = inconclusive; nt = no result given; ! = not active in a repeat. Most compounds without a hit are left out; they make up all but 4.8% or so of the library. Unless noted, the call rests on the fitted dose curve; in most records, active means well fitted curve in the direction sought with a large enough effect; inconclusive means small, poorly fitted or top-dose-only effect, or another doubt; inactive means no such curve, though single readings can be large; an effect the other way counts as inactive or inconclusive.

SMILES | ATXN viability | ATXN2 expr inh | HepG2 viability | DRD3 agonist | DRD3 antagonist | TGFb inhibitor
Cc1ccc(-n2[nH]c(C)c(C=NC34CN5CN(CN(C5)C3)C4)c2=O)cc1C | i | 0.8% | 10µM* | -0.9 | 8.2 | 8.5%
CCCOc1cccc(C2c3c(oc4ccccc4c3=O)C(=O)N2c2nncs2)c1 (stereo not given) | nt | nt | -11.4% | 56.0* | nt | ?
CCC(NC(=O)Nc1cc(OC)ccc1OC)c1c(-n2cccc2)sc2c1CCN(CC)C2 (stereo not given) | nt | nt | -35.7% | -14.5 | nt | -24.4%
Cc1ccc(SCC(c2ccccc2)N2CCN(CC(C)C)CCC2=O)cc1 (stereo not given) | nt | nt | -3.1% | nt | nt | -16.0%
O=C(NNC1=Nc2ccccc2SC1)c1cccc([N+](=O)[O-])c1 | i | -6.2% | -0.7% | -12.0 | -61.2* | ?
Cc1ccccc1NC(=O)CN1C(=O)CCn2nc(-c3cccn3C)cc21 | i | 8.2% | -3.0% | 10.5 | nt | 25.0%
Cc1c(N2C(=O)/C(=C/c3ccccc3)SC2=S)c(=O)n(-c2ccccc2)n1C | i | 2.0% | -28.3% | 0.6 | 5.2 | 7.0%
CC1(Cc2ccc(OC(F)(F)F)cc2)C(=O)Nc2c(Cl)ccc(Cl)c21 (stereo not given) | ? | ? | -112.7% | 0.3 | 0.0 | 15.8µM*
Cc1cc(SCC(=O)c2cccs2)nc2c(C)cccc12 | i | 8.7% | -12.6% | 2.7 | 8.2 | -2.5%
Cc1ccc2c(c1)c1c(n2CC(O)CNC2CCCC2)CCCC1 (stereo not given) | 25.1µM* | nt | -101.2% | -2.1 | 26.3 | ?
COc1ccc(NC(=O)Cn2c(SCc3ccc(C)cc3)nc3cccnc32)c(OC)c1 | nt | nt | -26.2% | 38.8* | nt | ?
CC(=O)[O][Al][O]C(C)=O | nt | nt | nt | -9.4 | nt | nt
COc1ccccc1C(CNC(=O)CN(C)S(=O)(=O)c1ccc(C)cc1)N1CCCC1 (stereo not given) | i | 9.2% | -25.3% | -5.2 | 2.7 | -25.2%
C=CC(=O)Nc1ccc(Nc2nc(NC3CCC(N(C)C)CC3)nc3c2ncn3C(C)C)cc1 (stereo not given) | 1.78µM* | ? | -0.9% | 9.2 | 28.4 | 0.631µM*
COc1ccc(-c2ccc(NC(=O)c3ccco3)cc2)nn1 | i | ? | 5.01µM* | -1.9 | 2.2 | -10.8%
CCCn1c(NC(=O)c2ccccc2)nc2ccccc21 | i | 7.1% | -3.6% | -8.7 | ? | ?
C=C(C)COc1cc2oc(=O)c(CC(=O)N3C[C@H]4C[C@@H](C3)c3cccc(=O)n3C4)c(C)c2cc1Cl | i | 3.7% | -21.6% | 32.7* | -21.3 | -17.5%
Cc1cn([C@H]2C[C@H](O)[C@@H](CNC(=O)c3ccccn3)O2)c(=O)[nH]c1=O | i | -24.6% | 4.9% | 4.0 | -14.6 | 0.5%
c1ccc(-c2noc(-c3cccnc3)n2)nc1 | ? | -28.6% | -49.9% | 8.1 | 3.1 | 3.2%
CCc1ccc(C(=O)/C=C/c2ccc([N+](=O)[O-])o2)cc1 | ? | ? | -58.8% | -2.2 | -55.5* | ?
CCCCNC(=S)Nc1ccc2nc(N3CCN(CC)CC3)cc(C)c2c1 | i | -9.9% | -22.7% | -4.8 | 18.9 | -14.8%
Cc1cccc(C)c1N(CCCc1cccnc1)C(=O)C(C)N (stereo not given) | i | nt | nt | 3.9 | nt | nt
CCCCCCC1CC(CSC(=N)N)OC1=O (stereo not given) | ? | -0.5% | -14.4% | -1.6 | -58.6* | 15.4%
CCC(C)c1nc2c(c(N3CCC3=O)c1-c1ccccc1)CCCC2 (stereo not given) | i | -11.6% | -3.4% | 61.9* | 0.0 | -24.3%
CCCN(CCC)CCNC(=O)c1cc(-c2ccc(Br)s2)nc2ccccc12 | 31.6µM* | 0.0% | -21.2% | -13.8 | nt | 0.3%
SMILES | ATXN viability | ATXN2 expr inh | HepG2 viability | DRD3 agonist | DRD3 antagonist | TGFb inhibitor
CC(=O)Nc1cccc(O)c1 | i | 1.4% | 4.1% | 82.6*! | -0.9 | 2.6%
COc1ccccc1-c1nn2c(-c3cc(C)[nH]n3)nnc2s1 | nt | nt | 0.0% | nt | nt | -2.9%
O=C(NCCCN1CCc2ccccc2C1)Nc1ccc(Cl)cc1 | i | 3.3% | -56.8% | -37.7 | -91.5* | -15.5%
CCOc1c(Cl)cc(C(=O)NCCN2CCCCC2)cc1Cl | i | -6.0% | -8.9% | -52.5 | -73.1* | 32.9%
Cc1cc(NC(=O)N2CCC(CN3CCOCC3)CC2)ccc1Br | nt | nt | -2.5% | 3.9 | nt | -0.1%
Nc1nc(CCl)nc(Nc2cccc3ccccc23)n1 | ? | nt | 12.6µM* | 3.1 | 6.6 | 11.2µM*
S=c1[nH]ncn1/N=C/c1ccc(Br)cc1 | i | -8.0% | 3.7% | -9.6 | -108.8* | 14.6%
COc1cccc(Nc2c(Nc3cccc(OC)c3)c(=O)c2=O)c1 | i | -7.5% | 2.8% | -35.2 | -68.0* | 0.3%
COc1ccc(N(C(=O)/C=C\C(=O)Nc2ccc(Cl)cc2)C(C(=O)NCc2ccco2)c2ccc(C)cc2)cc1 (stereo not given) | nt | nt | -45.1% | 1.4 | nt | 12.6µM*
O=C(O)CCc1[nH]c2ccccc2c1Sc1ccccc1 | i | -15.1% | -20.3% | -19.0 | -67.0* | -4.9%
Cc1ccc(-c2cn3nc(N4CCCC(C(=O)NCc5ccc(F)cc5)C4)sc3n2)cc1 (stereo not given) | nt | nt | 2.5% | -10.2 | nt | -15.6%
CC(=O)Nc1ccc(NC(=O)C(C)c2cccc(C(=O)c3ccccc3)c2)cc1 (stereo not given) | i | 0.6% | 7.4% | -17.4 | 25.4 | 3.2%
Cc1sc2ccccc2[n+]1CCc1ccccc1 | nt | nt | -58.2% | nt | nt | ?
